The panel holds about 83,000 compounds, 20% with a hit somewhere; the sample as a whole holds those more often.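 48-hour exposure, single concentration, 96-well plates; percent growth endpoint where 0 means no net growth. Active: below 10.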 A number with no mark means an inactive call. Activity calls are given as the source filed them.

What all share (experiment): NCI-60 one-dose screen, 48 h (100 = growth as untreated, 0 = no growth, -100 = all killed)
Holding throughout (conditions): 10 µM unless noted

The test system of test [1] is DU-145 prostate.
Test [2] deals with K-562 leukemia.
The test system of test [3] is MALME-3M melanoma.
Test [4] deals with MDA-MB-231 breast.
The subject of test [5] is RXF 393 renal.
The subject of test [6] is SF-268 CNS.
Test [7] concerns SF-295 CNS.
Test [8] concerns SF-539 CNS.
The subject of test [9] is UACC-257 melanoma.
For test [10], the system named is M14 melanoma.
Test [11] deals with HCT-15 colon.
Test [12] relates to HT29 colon.
In test [13] the test system is SNB-75 CNS.
Test [14] has as its system SNB-19 CNS.
The subject of test [15] is U251 CNS.
The subject of test [16] is PC-3 prostate.
The test system of test [17] is SK-MEL-5 melanoma.
The subject of test [18] is UACC-62 melanoma.
For test [19], the system named is LOX IMVI melanoma.
Test [20] has as its system SK-MEL-28 melanoma.

For `C=CCN1C(=O)/C(=c2\sc3n(c2=O)C2C(NN=3)N(CC)C(=O)N2CC)c2ccccc21` (stereo unspecified), the growth in test [1] was 17%; in [2], 10%; in test [3] it was 66%; in test [4], 47.1%; in test [5], 7.25% (active); in test [6], 47.3%. The growth in [7] is 12.9%; in [8], 4.08% (active); in [9], 63.3%; in test [10], 14.4%; in test [11], 15.7%; in test [12], 6.59% (active). Besides, the growth in test [13] is 23.8%; in test [14], 26.8%; in test [15], 22.8%; in [16], 22%; in test [17], 18.5%; in [18], 26.1%. Further, in [19], the growth is 28.9%.

In the case of `CCCCCCCCCCCCCCCCCC1=NCCN1CCO`, the growth in [1] is 78.7%; in [2], 64.6%; in [3] it was 129%; in test [4] it was 58.8%; in test [5], 87.9%; in test [6], 78.4%. Moreover, the growth in test [7] is 90%; in [8], 78.4%; in [9], 84.4%; in [10], 84.1%; in test [11], 61.7%; in test [12], 61.5%. The growth in [13] is 80.6%; in test [14] it was 95.5%; in test [15], 75.6%; in test [16], 63.6%; in [17], 106%; in test [18], 92%. Further, the growth in test [19] was -47.2% (active).

For `C=CCN(CC#N)CC=C`, the growth in [1] is 112%; in test [2], 102%; in test [3], 109%; in test [4] it was 111%; in test [5] it was 112%; in test [6], 114%. Moreover, the growth in [7] is 108%; in test [8], 102%; in [9], 99.5%; in test [10] it was 102%; in [11] it was 116%; in [12] it was 94.5%. Moreover, the growth was 96.2% in test [13]; 109% in test [14]; 100% in [15]; 91% in test [16]; 94.9% in test [17]; 102% in [18]. The growth was 101% in test [19] and 104% in [20].

Regarding `COc1cc2ncnc(Nc3ccc(S(=O)(=O)Nc4nccs4)cc3)c2cc1OCCCN1CCOCC1`, the growth in test [1] is 110%; in [2], 106%; in test [3], 99.8%; in [4], 99.2%; in test [5] it was 111%; in test [6], 98.3%. Besides, the growth in test [7] was 108%; in [8], 98.6%; in test [9] it was 101%; in test [10], 107%; in test [11], 104%; in test [12] it was 106%. The growth in [13] is 95.1%; in test [14], 104%; in test [15], 100%; in [16], 99%; in test [17] it was 108%; in test [18], 98.7%. The growth in test [19] is 97.2%.

Regarding `CS(=O)(=O)c1ccc(C(=O)N/N=C/c2ccccc2Cl)cc1`, the growth in test [1] is 98.8%; in test [2], 67.5%; in test [3], 100%; in test [4] it was 93.6%; in test [5], 117%; in test [6], 100%. In addition, the growth in [7] was 103%; in [8] it was 101%; in [9] it was 64.5%; in test [10], 91.9%; in test [11], 102%; in [12], 104%. In addition, the growth is 84.9% in test [13]; 95.1% in test [14]; 90.3% in test [15]; 99% in test [16]; 111% in test [17]; 98.5% in [18]. The figures for the growth in test [19] and in [20] were 99.9% and 103%, respectively.

For `CC(C)(C)[Si](C)(C)OC1[C@@H](CNC(N)=O)O[C@@H](n2cnc3c(NC(=O)Nc4ccccc4)ncnc32)[C@H]1O[Si](C)(C)C(C)(C)C` (stereo partly specified), the growth was 72.6% in test [1]; 35.2% in test [2]; 75.4% in test [3]; 77.9% in [4]; 6.77% (active) in [5]; 48.3% in [6]. In addition, the growth was 64.7% in test [7]; 68.1% in [8]; 78.6% in test [9]; 54.3% in [10]; 48.3% in [11]; -7.1% (active) in test [12]. The growth in test [13] was 73.9%; in test [14] it was 88.4%; in test [15], 62.2%; in test [16] it was 17%; in test [17], 76.9%; in [18], 83.3%. Moreover, the growth in [19] is 32.3%; in [20] it was 92.7%.

Consider `CCC1=CC2CN(C1)Cc1c([nH]c3ccccc13)[C@@](C(=O)OC)(c1cc3c(cc1OC)N(C)[C@H]1[C@@](O)(C(=O)OC)[C@H](OC(C)=O)[C@]4(CC)C=CCN5CC[C@]31[C@@H]54)C2` (stereo partly specified), for which the growth was -30.1% (active) in test [1]; 17% in [2]; 44.5% in [3]; 30.3% in test [4]; 47.1% in test [5]; 17.4% in test [6]. Further, the growth in test [7] is 15.4%; in [8], 6.49% (active); in [9], 59.1%; in test [10], -36.8% (active); in test [11], 21.5%; in [12] it was 2.55% (active). Besides, the growth is -5.65% (active) in test [13]; 53.6% in [14]; 11% in test [15]; 34.5% in [16]; -46.9% (active) in test [17]; 43.6% in test [18]. The growth in [19] is 20%; in test [20], 62.1%.

On to `COc1cccc(NC(=O)OC(C)C)c1`, for which the growth in test [1] is 103%; in test [2] it was 88.1%; in [3], 94.5%; in test [4], 116%; in test [5], 109%; in test [6], 108%. The growth in [7] was 108%; in test [8], 106%; in [9], 108%; in test [10], 112%; in [11] it was 96.3%; in test [12], 105%. The growth was 96.7% in test [13]; 116% in test [14]; 94.9% in [15]; 93.5% in test [16]; 109% in test [17]; 108% in [18]. In addition, the growth in [19] was 102%.

The record behind these values is PubChem BioAssay (NCI).
